Holding throughout (settings): mRNA level, 48 h; actives raise or lower the signal
Read-out in assay [1]: Alpha-fetoprotein (AFP) gene, AFP (gene 174)
In words: LTEA_HepaRG_AFP: Life Technologies and Expression Analysis (LTEA) Assay for Alpha-fetoprotein (AFP) gene using HepaRG (AID 2283472). The essentials: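 Differentiated human HepaRG cells exposed 48 h in serum-free induction medium, 8-point half-log series from 100 uM in 0.5% DMSO, duplicate. AFP mRNA by qRT-PCR, normalized to ACTB, GAPDH, POLR2A; bidirectional fit vs DMSO.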

Read-out in assay [2]: BCL2L11 (gene 10018)
In words: LTEA_HepaRG_BCL2L11: Life Technologies and Expression Analysis (LTEA) Assay for Bcl-2 (BCL2L11) gene using HepaRG (AID 2283473). The essentials:
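Read-out is BCL2L11 transcript level by qRT-PCR, normalized to three housekeeping genes and fitted bidirectionally against 0.5% DMSO vehicle. HepaRG cells received chemicals for 48 h in serum-free induction medium, 100 uM down in half-log dilutions.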

Read-out in assay [3]: Apolipoprotein A-V (APOA5) gene, APOA5 (gene 116519)
Kind of assay: LTEA_HepaRG_APOA5: Life Technologies and Expression Analysis (LTEA) Assay for Apolipoprotein A-V (APOA5) gene using HepaRG (AID 2283474). The essentials:
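Readout is APOA5 transcript level by qRT-PCR on Fluidigm dynamic arrays, normalized to three housekeeping genes. HepaRG cultures received chemicals for 48 h at up to 100 uM (half-log steps, 0.5% DMSO), with gain or loss scored relative to DMSO.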

Read-out in assay [4]: Apoptosis regulator Bcl-2 (Homo sapiens) (UniProt P10415)
Kind of assay: LTEA_HepaRG_BCL2: Life Technologies and Expression Analysis (LTEA) Assay for Bcl-2 gene using HepaRG (AID 2283475). In outline: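 Differentiated human HepaRG cells in serum-free induction medium exposed 48 h, in duplicate, to 8-point half-log series from 100 uM in 0.5% DMSO. BCL2 mRNA by qRT-PCR (TaqMan/Fluidigm), normalized to ACTB, GAPDH, POLR2A; bidirectional fit against DMSO.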

Read-out in assay [5]: Bcl-2 (BID) gene, BID (gene 637)
Kind of assay: LTEA_HepaRG_BID: Life Technologies and Expression Analysis (LTEA) Assay for Bcl-2 (BID) gene using HepaRG (AID 2283476). The essentials:
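Gene expression by qRT-PCR in HepaRG cells after 48 h exposure, duplicate wells, eight half-log concentrations topping at 100 uM in 0.5% DMSO. Normalized to ACTB, GAPDH, POLR2A; bidirectional fitting relative to DMSO.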

Read-out in assay [6]: Caspase-3 (Homo sapiens) (UniProt P42574)
In words: LTEA_HepaRG_CASP3: Life Technologies and Expression Analysis (LTEA) Assay for cysteine-aspartic acid protease (CASP3) using HepaRG (AID 2283477). In outline: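 Read-out is CASP3 mRNA level by TaqMan qRT-PCR in human HepaRG cells after 48 h chemical exposure. Eight half-log concentrations topping at 100 uM were tested in 0.5% DMSO; gain or loss was fitted relative to DMSO.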

Read-out in assay [7]: Cytochrome P450 (CYP24A1), CYP24A1 (gene 1591)
Kind of assay: LTEA_HepaRG_CYP24A1: Life Technologies and Expression Analysis (LTEA) Assay for Cytochrome P450 (CYP24A1) using HepaRG (AID 2283478). In outline: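 HepaRG, 48 h chemical exposure, 8-pt half-log CRC from 100 uM, 0.5% DMSO vehicle, duplicates. Endpoint: CYP24A1 mRNA by Fluidigm TaqMan qRT-PCR, normalized ACTB/GAPDH/POLR2A; gain/loss fit vs DMSO.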

Read-out in assay [8]: Cytochrome P450 (CYP1A2), CYP1A2 (gene 1544)
Kind of assay: LTEA_HepaRG_CYP1A2: Life Technologies and Expression Analysis (LTEA) Assay for Cytochrome P450 (CYP1A2) using HepaRG (AID 2283479). The essentials: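 CYP1A2 transcript induction or loss, quantified by Fluidigm qRT-PCR against three housekeeping genes, was fitted bidirectionally against 0.5% DMSO controls. Human HepaRG cells received eight half-log concentrations from 100 uM over 48 h.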

Read-out in assay [9]: cysteine-aspartic acid protease (CASP8), CASP8 (gene 841)
Kind of assay: LTEA_HepaRG_CASP8: Life Technologies and Expression Analysis (LTEA) Assay for cysteine-aspartic acid protease (CASP8) using HepaRG (AID 2283480). In outline:
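HepaRG, 48 h exposure, duplicate wells; 8 conc, half-log from 100 uM, 0.5% DMSO. Serum-free induction medium. CASP8 mRNA by TaqMan qRT-PCR, norm. ACTB/GAPDH/POLR2A; gain/loss fitted vs DMSO.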

Read-out in assay [10]: Cytochrome P450 (CYP2B6), CYP2B6 (gene 1555)
In words: LTEA_HepaRG_CYP2B6: Life Technologies and Expression Analysis (LTEA) Assay for Cytochrome P450 (CYP2B6) using HepaRG (AID 2283481). In outline:
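HepaRG cells plated 48 h, switched to serum-free induction medium, then dosed 48 h (8 points, half-log from 100 uM, 0.5% DMSO). RNA isolated; CYP2B6 expression measured by qRT-PCR; gain or loss fitted relative to DMSO.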

Activity calls are given as the source filed them. Rule for the calls: active = hit-call score of the fitted dose curve at least 0.9, where 1 is the maximum; inactive = score below 0.9.

Chain of Caspase-3 (Homo sapiens) (P42574 whole entry, looked up): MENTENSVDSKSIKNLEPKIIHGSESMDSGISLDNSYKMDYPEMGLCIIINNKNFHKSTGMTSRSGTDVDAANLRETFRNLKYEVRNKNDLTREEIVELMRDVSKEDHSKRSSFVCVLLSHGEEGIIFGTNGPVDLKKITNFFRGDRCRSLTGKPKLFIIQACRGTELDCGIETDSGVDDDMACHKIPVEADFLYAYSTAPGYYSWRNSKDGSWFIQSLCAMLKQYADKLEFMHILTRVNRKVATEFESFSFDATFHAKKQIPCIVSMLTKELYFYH
Chain of Apoptosis regulator Bcl-2 (Homo sapiens) (P10415 whole entry, looked up): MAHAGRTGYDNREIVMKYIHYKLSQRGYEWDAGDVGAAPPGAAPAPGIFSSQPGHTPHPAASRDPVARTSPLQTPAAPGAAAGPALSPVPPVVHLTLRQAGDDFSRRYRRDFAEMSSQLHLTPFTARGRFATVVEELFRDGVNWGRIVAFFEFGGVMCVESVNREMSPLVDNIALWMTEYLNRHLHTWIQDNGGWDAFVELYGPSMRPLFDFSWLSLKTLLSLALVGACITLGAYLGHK

A word on the AC50: it is the concentration giving half of the maximal activity seen. On to `CC(C)(c1ccccc1)c1ccc(O)c(C(C)(C)c2ccccc2)c1`, for which the AC50 in assay [1] is 68.7 µM (active); in assay [3], 50 µM (active); in [4] it was 81.6 µM (active); in assay [10], 11.9 µM (active). Further, the compound was called inactive in assay [2], in assay [5], in assay [6], in assay [7], in assay [8] and in assay [9].
Regarding `CCCCCCCCc1ccc(O)cc1`, the outcome in assay [1], in assay [2], in [3], in assay [4], in assay [5] and in [6] was inactive. For the same compound, the call in assay [7], in [8], in assay [9] and in [10] was inactive.
For `CC(C)(OO)c1ccccc1`, the compound was classed as inactive in [1], in assay [2], in [3], in assay [4], in assay [5] and in [6]. The result in [7] and in assay [9] was inactive. Moreover, the AC50 in assay [8] was 50 µM (active); in assay [10], 22.9 µM (active).
On to `CN(C)N=O`, for which the call in assay [1], in [2], in assay [3], in assay [4], in assay [5] and in [6] was inactive. Also, the result in assay [7], in assay [8], in assay [9] and in assay [10] was inactive.
For the compound `NC(=O)O`, the outcome in assay [1], in assay [2], in [3], in [4], in [5] and in [6] was inactive. Also, the compound was classed as inactive in assay [7], in [8], in assay [9] and in [10].
`CC12CC1(C)C(=O)N(c1cc(Cl)cc(Cl)c1)C2=O` (centres undefined): the AC50 in assay [1] was 25.8 µM (active); in [8] it was 3.26 µM (active); in assay [10], 4.53 µM (active). Also, the result in assay [2], in assay [3], in [4], in assay [5], in assay [7] and in assay [9] was inactive.
On to `CCOP(=S)(OCC)Oc1nc(Cl)c(Cl)cc1Cl`, for which the compound was classed as inactive in [1], in [2], in [3], in assay [4], in [5] and in assay [6]. For the same compound, the compound was classed as inactive in assay [7] and in assay [9]. Further, the AC50 in assay [8] is 50 µM (active); in [10], 11.4 µM (active).
As to `O=C1C2(Cl)C3(Cl)C4(Cl)C(Cl)(Cl)C5(Cl)C3(Cl)C1(Cl)C5(Cl)C24Cl` (centres undefined), the AC50 is 24.1 µM (active) in assay [1]; 11.1 µM (active) in assay [4]; 92.3 µM (active) in assay [6]; 8.79 µM (active) in assay [8]; 93.5 µM (active) in assay [10]. For the same compound, the outcome in [2], in assay [3], in [5], in assay [7] and in assay [9] was inactive.
As to `CC(C)(C)CC(C)(C)c1ccc(O)cc1`, the call in [1], in assay [2], in assay [4], in [6], in [7] and in assay [8] was inactive. Further, the call in [9] was inactive. Besides, the AC50 in assay [3] is 50 µM (active); in assay [5], 82.8 µM (active); in assay [10], 3.33 µM (active).
Take `ClC1(Cl)C2(Cl)C3(Cl)C4(Cl)C(Cl)(Cl)C5(Cl)C3(Cl)C1(Cl)C5(Cl)C24Cl` (centres undefined): the compound was classed as inactive in [1], in [2], in assay [3], in [4], in assay [5] and in assay [6]. Besides, the outcome in assay [7] and in assay [9] was inactive. Further, the values for the AC50 in [8] and in assay [10] were 15.8 µM (active) and 0.73 µM (active), respectively.
For the compound `CCC(C)(C)c1ccc(O)c(C(C)(C)CC)c1`, the compound was classed as inactive in assay [1], in [2], in assay [3], in assay [4], in assay [5] and in assay [6]. The result in [7], in assay [9] and in assay [10] was inactive. Moreover, in assay [8], the AC50 is 80.4 µM (active).
Regarding `O=c1[nH]c(=O)[nH]c(=O)[nH]1`, the compound was classed as inactive in assay [1], in assay [2], in [3], in assay [4], in assay [5] and in assay [6]. The result in assay [7], in assay [8], in assay [9] and in assay [10] was inactive.
Take `O=C(Nc1ccc2[nH]ccc2c1)c1cc2cc(F)ccc2n1Cc1cccc(F)c1`: the AC50 in assay [1] was 25.2 µM (active); in [2], 12.4 µM (active); in [3] it was 56.2 µM (active); in [4], 22.7 µM (active); in assay [8] it was 12.5 µM (active); in assay [10] it was 35.1 µM (active). The compound was called inactive in assay [5], in assay [6], in assay [7] and in assay [9].
In the case of `CCN1CCC2(CC1)COc1cc3c(cc12)N(C(=O)c1ccc(-c2ccc(-c4nnc(C)o4)cc2C)cc1)CC3`, the outcome in assay [1], in assay [2], in assay [4], in [5], in assay [6] and in assay [7] was inactive. Besides, the result in assay [8] was inactive. The AC50 is 24.6 µM (active) in [3], 21.8 µM (active) in [9] and 28.3 µM (active) in [10].
Regarding `Oc1cccc2cccnc12`, the result in [1], in assay [2], in assay [3], in assay [4], in assay [5] and in [6] was inactive. For the same compound, the outcome in assay [7], in [9] and in assay [10] was inactive. Further, the concentration at half-maximal activity (AC50) in assay [8] was 7.72 µM (active).

These data come from PubChem BioAssay (EPA / NIEHS).
